Values joined by “and” are separate entries in the source; they are usually repeats but may differ in a detail not shown here. Identical values can stand only once. Inconclusive results are not listed. A structure can be active in one record and inactive in another. Active and inactive are the calls of the source. How the source made its calls, unless noted: active means hit-call score of the fitted dose curve at least 0.9, where 1 is the maximum; inactive means score below 0.9.
Legend:
[1] = ATG_M_06_TRANS: Attagene TRANS-FACTORIAL HepG2 Assay for M06 Transcription Factor (Internal Marker) (AID 2282983; active means hit-call score of the fitted dose curve at least 0.9, where 1 is the maximum); settings: HepG2 Attagene TRANS M06 internal marker reporter
Outline: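 mRNA levels of a reporter transcript, quantified as FAM fluorescence on capillary electrophoresis, served as readout. HepG2 cells expressing exogenous GAL4-chimera reporter constructs were exposed for 24 h. Gain of signal over DMSO was evaluated.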

[2] = target: Transcriptional activator Myb (Homo sapiens) (UniProt P10242); assay: ATG_Myb_CIS: Attagene CIS-FACTORIAL HepG2 Assay for human Myeloblastosis (Myb) Proto-Oncogene Transcription Factor (AID 2282986); settings: HepG2 Attagene CIS-FACTORIAL Myb reporter transcription; actives raise or lower the signal
Outline: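 HepG2 cells were transiently transfected with cis-regulated multiple reporter transcription units reflecting endogenous Myb activity, then exposed to compound for 24 hours. Reporter mRNA was measured by RT-PCR with capillary electrophoresis; bidirectional fitting versus DMSO baseline.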

[3] = target: Nuclear respiratory factor 1 (Homo sapiens) (UniProt Q16656); assay: ATG_NRF1_CIS: Attagene CIS-FACTORIAL HepG2 Assay for human Nuclear Respiratory Factor 1 (NRF1) Orphan Gene (AID 2282987); settings: HepG2 NRF1 cis-element reporter, Attagene multiplex; actives raise or lower the signal
Outline: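 HepG2 cells transiently transfected with multiple reporter transcription units under cis-regulatory promoter control, so endogenous transcription-factor activity is read. After 24 h compound exposure, reporter mRNA quantified by RT-PCR, fluorescent labelling, HpaI digestion and capillary electrophoresis; bidirectional fitting versus DMSO.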

[4] = target: Myc proto-oncogene protein (Homo sapiens) (UniProt P01106); assay: ATG_Myc_CIS: Attagene CIS-FACTORIAL HepG2 Assay for human Myelocytomatosis (Myc) Proto-Oncogene Transcription Factor (AID 2282990); settings: HepG2, Attagene cis-reporter transcription factor activity; actives raise or lower the signal
Outline: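 After 24 h chemical treatment of HepG2 cells carrying multiplexed cis-regulated reporter constructs, reporter transcripts quantified by RT-PCR and capillary electrophoresis of fluorescent fragments. Gain or loss fitted against DMSO baseline.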

[5] = ATG_NF_kB_CIS: Attagene CIS-FACTORIAL HepG2 Assay for human Nuclear Factor Kappa B (NF-kB) (AID 2282991); settings: HepG2 Attagene cis-factorial NF-kB reporter mRNA; actives raise or lower the signal
Outline: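 HepG2 cells transiently transfected with multiplexed cis-element reporter units measuring endogenous transcription factor activity; reporter mRNA read 24 h after dosing by RT-PCR, fluorescent labelling, HpaI digestion and capillary electrophoresis. Bidirectional fit against DMSO baseline.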

[6] = ATG_NRF2_ARE_CIS: Attagene CIS-FACTORIAL HepG2 Assay for human Nuclear Factor Erythroid 2 Related Factor 2 (NFR2) response to Antioxidant Response Elements (ARE) (AID 2282992); settings: HepG2 Attagene ARE/NRF2 reporter, transcription factor activity; actives raise or lower the signal
Outline: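 Endogenous transcription factor activity read out as reporter transcript levels (RT-PCR plus capillary electrophoresis, fluorescence) in transiently transfected HepG2 cells. Measured at 24 h after dosing; gain or loss of signal fitted versus DMSO.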

[7] = ATG_Oct_MLP_CIS: Attagene CIS-FACTORIAL HepG2 Assay for human Octamer-Binding Transcription Factor (Oct) (AID 2282993); settings: HepG2 Attagene cis-factorial Oct reporter, mRNA; actives raise or lower the signal
Outline: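 Cells of the HepG2 line express promoter-controlled reporter sequences whose mRNA levels, after 24 h treatment, are measured by RT-PCR and capillary electrophoresis. Increases and decreases are scored relative to DMSO.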

[8] = target: Cellular tumor antigen p53 (Homo sapiens) (UniProt P04637); assay: ATG_p53_CIS: Attagene CIS-FACTORIAL HepG2 Assay for human p53 Transcription Factor (AID 2282994); settings: HepG2 p53 cis-element reporter, Attagene mRNA; actives raise or lower the signal
Outline: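 Endogenous p53 activity read in transiently transfected HepG2 from a cis-element-driven reporter transcript after 24 h exposure. RNA reverse-transcribed, PCR-amplified, fluorescently labelled and sized by capillary electrophoresis; gain or loss fitted against DMSO baseline.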

[9] = BSK_3C_TissueFactor: BioMAP Diversity Plus: 3C Assay for Tissue Factor Biomarker Activity (AID 2282997); settings: BioMAP 3C HUVEC, tissue factor biomarker readout; actives raise or lower the signal
Outline: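 Tissue Factor measured by ELISA, 24 h after treatment of primary HUVEC in the BioMAP 3C setting.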

[10] = BSK_3C_uPAR: BioMAP Diversity Plus: 3C Assay for Urokinase-type plasminogen activator receptor (uPAR) Biomarker Activity (AID 2282998); settings: BioMAP 3C HUVEC, uPAR biomarker ELISA; actives raise or lower the signal
Outline: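 Endothelial primary cells of human umbilical vein origin received test chemical; 24 h later uPAR was assayed by ELISA. Fitting was bidirectional, DMSO as negative control.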

[11] = BSK_3C_VCAM1: BioMAP Diversity Plus: 3C Assay for Vascular cell adhesion molecule 1 (VCAM1) Biomarker Activity (AID 2282999); settings: BioMAP 3C HUVEC, VCAM1 ELISA, cytokine-stimulated; actives raise or lower the signal
Outline: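 Activity fitted in both directions relative to DMSO, with ELISA measurement of the surface marker on primary HUVEC (3C) at 24 h post-treatment; parallel SRB staining (0.1% SRB, TCA-fixed, 560 nm) flagged overt cytotoxicity.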

[12] = BSK_4H_Eotaxin3: BioMAP Diversity Plus: 4H Assay for Eotaxin 3 Biomarker Activity (AID 2283000); settings: primary human endothelial cells (HUVEC); actives raise or lower the signal
Outline: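 Eotaxin-3 (CCL26) levels were measured by ELISA in HUVEC primary cultures 24 h post-dosing. Gain or loss of signal was fitted in both directions, with DMSO serving as baseline and negative control.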

[13] = target: Hepatocyte nuclear factor 4-alpha (Homo sapiens) (UniProt P41235); assay: ATG_HNF4a_TRANS: Attagene TRANS-FACTORIAL HepG2 Assay for human Hepatocyte Nuclear Factor 4 alpha (HNF4a) (AID 2282982; active means hit-call score of the fitted dose curve at least 0.9, where 1 is the maximum); settings: HepG2 HNF4a transactivation reporter, mRNA readout
Outline: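 Multiplexed reporter assay: transfected HepG2, 24 h exposure, total RNA → oligo(dT) RT → PCR → 6-FAM extension → HpaI digest → CE fluorescence. DMSO = negative control.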

[14] = ATG_M_32_TRANS: Attagene TRANS-FACTORIAL HepG2 Assay for M32 Transcription Factor (Internal Marker) (AID 2282984; active means hit-call score of the fitted dose curve at least 0.9, where 1 is the maximum;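 further: transcript level of a background control reporter unit measured by RT-PCR and capillary electrophoresis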); settings: HepG2 Attagene TRANS M32 internal marker reporter
Outline: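 Cell-based TRANS-format assay in HepG2: exogenous chimeric GAL4 reporter units transiently expressed, compounds applied 24 h. Reporter mRNA detected by RT-PCR plus capillary electrophoresis; this readout is an internal background marker.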

[15] = ATG_NFI_CIS: Attagene CIS-FACTORIAL HepG2 Assay for human Nuclear Factor I (NFI) (AID 2282989); settings: HepG2 cis-regulatory reporter, NFI response element transcription; actives raise or lower the signal
Outline: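 After transient transfection of HepG2 with cis-promoter reporter constructs and 24 h dosing, RNA is reverse-transcribed, amplified, 6-FAM end-labelled and HpaI-digested before capillary analysis. Bidirectional curve fitting against DMSO.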

[16] = target: Glucocorticoid receptor (Homo sapiens) (UniProt P04150); assay: ATG_GR_TRANS: Attagene TRANS-FACTORIAL HepG2 Assay for human Glucocorticoid Receptor (GR) (AID 2282978; active means hit-call score of the fitted dose curve at least 0.9, where 1 is the maximum;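 further: activators score as hits since higher reporter transcript over DMSO is fitted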); settings: HepG2 Attagene TRANS GR reporter, mRNA transcription
Outline: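 HepG2 cells transiently transfected with multiplexed reporter units in which chimeric NR-GAL4 proteins drive GAL4-UAS reporters; 24 h compound exposure. Reporter mRNA measured by RT-PCR, 6-FAM labelling, HpaI digestion and capillary electrophoresis; gain-of-signal fitted versus DMSO.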

[17] = target: Bile acid receptor (Homo sapiens) (UniProt Q96RI1); assay: ATG_FXR_TRANS: Attagene TRANS-FACTORIAL HepG2 Assay for Farnesoid X Receptor (FXR) (AID 2282979; active means hit-call score of the fitted dose curve at least 0.9, where 1 is the maximum;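 further: hits raise reporter mRNA above DMSO so AC50 marks FXR activation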); settings: HepG2 Attagene TRANS FXR-GAL4 reporter transcription
Outline: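 HepG2 cells were transiently transfected with GAL4-UAS reporters driven by chimeric NR-Gal4 proteins and dosed for 24 h. Reporter mRNA was quantified by RT-PCR, fluorescent labelling, HpaI digestion and capillary electrophoresis, with gain of signal scored versus DMSO.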

[18] = target: Nuclear receptor subfamily 4 group A member 2 (Homo sapiens) (UniProt P43354); assay: ATG_NURR1_TRANS: Attagene TRANS-FACTORIAL HepG2 Assay for human Nuclear Receptor Related Protein 1 (NURR1) (AID 2282985; active means hit-call score of the fitted dose curve at least 0.9, where 1 is the maximum); settings: HepG2 Attagene TRANS reporter, mRNA readout
Outline: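 Measures transcriptional activation by an exogenous NR-Gal4 chimera in transfected HepG2 liver cells. After 24 h, reporter RNA is reverse-transcribed, amplified and resolved by capillary electrophoresis; DMSO defines baseline.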

[19] = target: Oxysterols receptor LXR-beta (Homo sapiens) (UniProt P55055); assay: ATG_LXRb_TRANS: Attagene TRANS-FACTORIAL HepG2 Assay for human Liver X Receptor beta (LXRb) (AID 2282981; active means hit-call score of the fitted dose curve at least 0.9, where 1 is the maximum); settings: HepG2 Attagene TRANS GAL4-LXRb reporter, mRNA
Outline: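 After 24 h of chemical treatment, transfected HepG2 cells yield total RNA; reporter cDNA is PCR-amplified, FAM-labelled, HpaI-cut and run on capillary electrophoresis. Signal reflects chimeric LXRb-Gal4 activity on GAL4-UAS reporters.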

Measured: AC50

Nuclear respiratory factor 1 (Homo sapiens), sequence (Q16656 whole entry, looked up): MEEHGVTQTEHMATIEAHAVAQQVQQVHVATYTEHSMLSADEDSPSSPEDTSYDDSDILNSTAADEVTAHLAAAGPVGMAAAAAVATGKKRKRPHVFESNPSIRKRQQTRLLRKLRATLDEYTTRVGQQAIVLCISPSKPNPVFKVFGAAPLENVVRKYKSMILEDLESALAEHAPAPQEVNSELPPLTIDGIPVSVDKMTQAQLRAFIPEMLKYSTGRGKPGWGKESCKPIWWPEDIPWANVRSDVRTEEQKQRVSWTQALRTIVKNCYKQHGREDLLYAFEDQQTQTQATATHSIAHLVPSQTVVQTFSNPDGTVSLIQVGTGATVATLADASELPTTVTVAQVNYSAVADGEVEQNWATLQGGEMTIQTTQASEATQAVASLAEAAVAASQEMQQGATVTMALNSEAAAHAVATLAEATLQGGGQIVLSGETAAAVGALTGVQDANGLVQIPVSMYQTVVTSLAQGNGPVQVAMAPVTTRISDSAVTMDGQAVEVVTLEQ
Transcriptional activator Myb (Homo sapiens), sequence (P10242 whole entry, looked up): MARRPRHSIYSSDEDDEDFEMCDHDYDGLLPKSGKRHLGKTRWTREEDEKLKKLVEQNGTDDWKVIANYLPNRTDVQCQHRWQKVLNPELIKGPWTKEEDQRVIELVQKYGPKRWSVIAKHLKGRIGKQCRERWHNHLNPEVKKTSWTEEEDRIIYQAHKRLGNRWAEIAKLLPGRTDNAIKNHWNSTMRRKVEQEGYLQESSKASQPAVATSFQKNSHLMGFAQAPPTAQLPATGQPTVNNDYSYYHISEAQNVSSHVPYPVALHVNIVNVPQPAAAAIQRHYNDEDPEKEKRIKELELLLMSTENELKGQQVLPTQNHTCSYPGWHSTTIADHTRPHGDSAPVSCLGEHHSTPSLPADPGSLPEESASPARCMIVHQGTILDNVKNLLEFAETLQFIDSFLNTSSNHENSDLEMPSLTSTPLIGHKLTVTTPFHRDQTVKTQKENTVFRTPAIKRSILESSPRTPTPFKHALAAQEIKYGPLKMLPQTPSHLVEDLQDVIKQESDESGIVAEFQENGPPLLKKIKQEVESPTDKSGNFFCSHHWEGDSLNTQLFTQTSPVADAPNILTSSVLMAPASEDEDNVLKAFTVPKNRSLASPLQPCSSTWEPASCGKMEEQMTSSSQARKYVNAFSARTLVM
Hepatocyte nuclear factor 4-alpha (Homo sapiens), sequence (P41235 whole entry, looked up): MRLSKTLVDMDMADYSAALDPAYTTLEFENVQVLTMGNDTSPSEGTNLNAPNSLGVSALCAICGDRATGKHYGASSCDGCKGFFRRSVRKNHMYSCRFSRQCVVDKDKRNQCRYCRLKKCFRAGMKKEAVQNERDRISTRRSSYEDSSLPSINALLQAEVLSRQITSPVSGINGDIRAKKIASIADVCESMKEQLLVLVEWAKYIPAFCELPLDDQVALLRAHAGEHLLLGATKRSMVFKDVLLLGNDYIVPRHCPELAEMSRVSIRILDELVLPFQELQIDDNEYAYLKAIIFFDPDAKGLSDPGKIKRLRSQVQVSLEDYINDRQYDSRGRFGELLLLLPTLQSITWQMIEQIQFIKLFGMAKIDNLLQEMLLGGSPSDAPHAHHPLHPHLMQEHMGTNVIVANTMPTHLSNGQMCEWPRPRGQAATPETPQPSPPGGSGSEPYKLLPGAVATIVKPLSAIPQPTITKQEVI
Glucocorticoid receptor (Homo sapiens), sequence (P04150 whole entry, looked up, the tested form may be a part): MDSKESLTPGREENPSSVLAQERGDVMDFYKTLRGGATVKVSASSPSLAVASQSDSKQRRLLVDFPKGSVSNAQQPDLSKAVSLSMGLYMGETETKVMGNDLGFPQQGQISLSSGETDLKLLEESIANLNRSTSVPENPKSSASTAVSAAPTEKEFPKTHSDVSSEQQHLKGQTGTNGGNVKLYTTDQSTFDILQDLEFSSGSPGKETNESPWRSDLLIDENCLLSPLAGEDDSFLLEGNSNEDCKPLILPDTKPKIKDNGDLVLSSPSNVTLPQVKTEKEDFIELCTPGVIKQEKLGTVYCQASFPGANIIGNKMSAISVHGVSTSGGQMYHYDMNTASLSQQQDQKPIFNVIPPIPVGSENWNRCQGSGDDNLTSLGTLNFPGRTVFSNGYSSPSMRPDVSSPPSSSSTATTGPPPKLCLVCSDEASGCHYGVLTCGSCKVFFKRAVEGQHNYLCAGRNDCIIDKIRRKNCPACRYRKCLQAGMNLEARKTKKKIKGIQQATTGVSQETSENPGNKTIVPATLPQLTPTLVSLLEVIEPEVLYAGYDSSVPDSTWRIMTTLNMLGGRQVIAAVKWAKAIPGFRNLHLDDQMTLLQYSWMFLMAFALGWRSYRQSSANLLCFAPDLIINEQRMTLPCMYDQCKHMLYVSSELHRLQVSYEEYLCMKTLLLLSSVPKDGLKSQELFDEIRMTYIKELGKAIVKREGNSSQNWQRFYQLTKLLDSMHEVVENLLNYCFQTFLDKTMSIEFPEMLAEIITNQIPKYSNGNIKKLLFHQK
Myc proto-oncogene protein (Homo sapiens), sequence (P01106 whole entry, looked up, the tested form may be a part): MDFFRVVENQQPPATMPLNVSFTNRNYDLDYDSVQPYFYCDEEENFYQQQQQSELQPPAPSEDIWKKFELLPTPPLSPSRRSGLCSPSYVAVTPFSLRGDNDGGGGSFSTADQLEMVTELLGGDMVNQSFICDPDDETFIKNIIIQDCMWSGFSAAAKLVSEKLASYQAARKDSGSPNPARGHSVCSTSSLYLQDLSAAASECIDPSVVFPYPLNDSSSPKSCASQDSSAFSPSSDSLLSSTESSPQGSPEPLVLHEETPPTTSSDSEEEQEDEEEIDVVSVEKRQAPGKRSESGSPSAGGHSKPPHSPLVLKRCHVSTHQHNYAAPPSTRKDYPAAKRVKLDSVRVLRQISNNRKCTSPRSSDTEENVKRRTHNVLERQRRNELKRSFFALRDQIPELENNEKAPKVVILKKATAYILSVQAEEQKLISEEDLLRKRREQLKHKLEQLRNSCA
Cellular tumor antigen p53 (Homo sapiens), sequence (P04637 whole entry, looked up): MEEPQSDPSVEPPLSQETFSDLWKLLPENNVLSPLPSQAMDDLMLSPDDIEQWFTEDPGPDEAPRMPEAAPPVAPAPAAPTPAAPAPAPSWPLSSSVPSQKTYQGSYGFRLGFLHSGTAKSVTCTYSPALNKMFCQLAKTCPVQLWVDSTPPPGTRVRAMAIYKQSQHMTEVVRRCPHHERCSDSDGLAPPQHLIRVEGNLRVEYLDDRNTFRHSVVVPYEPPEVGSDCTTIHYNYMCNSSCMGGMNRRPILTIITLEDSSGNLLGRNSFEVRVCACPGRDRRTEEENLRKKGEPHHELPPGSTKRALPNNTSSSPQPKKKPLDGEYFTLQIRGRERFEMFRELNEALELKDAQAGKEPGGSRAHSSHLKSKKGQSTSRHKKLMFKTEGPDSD
Bile acid receptor (Homo sapiens), sequence (Q96RI1 whole entry, looked up, the tested form may be a part): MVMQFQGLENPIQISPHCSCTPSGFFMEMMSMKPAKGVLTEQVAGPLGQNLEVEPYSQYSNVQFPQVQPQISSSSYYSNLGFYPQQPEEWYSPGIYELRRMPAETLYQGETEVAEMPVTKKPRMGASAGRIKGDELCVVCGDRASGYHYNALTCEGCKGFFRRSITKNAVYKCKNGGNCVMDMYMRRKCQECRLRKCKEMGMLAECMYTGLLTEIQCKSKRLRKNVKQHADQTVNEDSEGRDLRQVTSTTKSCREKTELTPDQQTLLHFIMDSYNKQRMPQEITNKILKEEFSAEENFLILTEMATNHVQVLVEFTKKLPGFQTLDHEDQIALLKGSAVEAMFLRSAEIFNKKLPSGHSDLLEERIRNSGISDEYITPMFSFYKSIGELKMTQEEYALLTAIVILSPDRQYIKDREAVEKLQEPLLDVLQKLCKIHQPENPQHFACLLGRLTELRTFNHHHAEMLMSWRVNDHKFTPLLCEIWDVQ
Oxysterols receptor LXR-beta (Homo sapiens), sequence (P55055 whole entry, looked up, the tested form may be a part): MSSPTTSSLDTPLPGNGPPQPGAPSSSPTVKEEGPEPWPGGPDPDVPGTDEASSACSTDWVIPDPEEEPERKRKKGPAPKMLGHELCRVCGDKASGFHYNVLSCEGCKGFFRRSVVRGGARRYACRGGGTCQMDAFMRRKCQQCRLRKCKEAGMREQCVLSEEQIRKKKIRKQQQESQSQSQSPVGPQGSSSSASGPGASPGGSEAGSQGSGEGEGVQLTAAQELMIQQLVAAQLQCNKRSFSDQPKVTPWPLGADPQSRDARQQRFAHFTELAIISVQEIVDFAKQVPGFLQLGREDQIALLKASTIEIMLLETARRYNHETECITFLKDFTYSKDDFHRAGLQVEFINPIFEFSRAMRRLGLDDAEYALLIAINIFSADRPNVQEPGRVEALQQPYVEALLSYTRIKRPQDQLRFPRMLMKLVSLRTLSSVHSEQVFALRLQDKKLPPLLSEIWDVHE
Nuclear receptor subfamily 4 group A member 2 (Homo sapiens), sequence (P43354 whole entry, looked up, the tested form may be a part): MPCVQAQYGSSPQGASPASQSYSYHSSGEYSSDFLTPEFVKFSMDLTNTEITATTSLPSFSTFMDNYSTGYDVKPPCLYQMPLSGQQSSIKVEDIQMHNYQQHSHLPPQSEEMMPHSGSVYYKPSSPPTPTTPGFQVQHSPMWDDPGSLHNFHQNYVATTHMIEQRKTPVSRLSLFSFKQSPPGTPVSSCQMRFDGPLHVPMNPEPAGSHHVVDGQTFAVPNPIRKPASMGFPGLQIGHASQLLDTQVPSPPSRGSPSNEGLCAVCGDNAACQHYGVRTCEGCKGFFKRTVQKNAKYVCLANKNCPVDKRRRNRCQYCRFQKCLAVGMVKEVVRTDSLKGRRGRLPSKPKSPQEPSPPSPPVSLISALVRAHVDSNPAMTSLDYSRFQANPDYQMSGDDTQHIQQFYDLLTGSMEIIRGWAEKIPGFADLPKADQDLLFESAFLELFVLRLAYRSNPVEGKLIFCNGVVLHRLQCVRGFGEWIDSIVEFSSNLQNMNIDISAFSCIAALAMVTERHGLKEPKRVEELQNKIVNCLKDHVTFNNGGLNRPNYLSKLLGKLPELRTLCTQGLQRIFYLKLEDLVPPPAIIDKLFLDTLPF

CC(C)CCCCCCOC(=O)CCCCC(=O)OCCCCCCC(C)C
not listed: [13] | [14] | [15] | [16] | [17] | [18] | [19]
inactive: all other assays above

CN1CCC[C@H]1c1cccnc1
not listed: [5] | [8] | [16] | [17] | [18] | [19]
inactive: all other assays above

CCCCOCCO
not listed: [13] | [14] | [16] | [17] | [18] | [19]
inactive: all other assays above

CCCCCCCCCCCCN1CCCC1=O
active: [9] 33.6 µM | [10] 31.1 µM | [11] 35.2 µM | [12] 36.9 µM
not listed: [1] | [13] | [15] | [18] | [19]
inactive: all other assays above

CC(C)(C)c1cccc(C(C)(C)C)c1O
active: [4] 152 µM | [6] 167 µM | [7] 166 µM | [8] 177 µM
not listed: [1] | [13] | [15] | [18] | [19]
inactive: all other assays above

CN1CCN(c2ccccc2/C=C2\SCCN(c3ccc(Cl)c(Cl)c3)C2=O)CC1
active: [6] 3.7 µM | [9] 6.4 µM | [10] 16.2 µM
inactive: [1] | [2] | [3] | [4] | [5] | [7] | [8] | [11] | [12]

Nc1cccc2c(N)cccc12
active: [6] 46.6 µM
not listed: [1] | [13] | [15] | [19]
inactive: all other assays above

CCCCCCCC(=O)O
not listed: [5] | [14] | [17] | [18] | [19]
inactive: all other assays above

c1ccc2c(c1)Cc1ccccc1-2
active: [9] 4.37 µM
not listed: [13] | [14] | [15] | [16] | [18] | [19]
inactive: all other assays above

C=C(C)C(=O)OCCC(F)(F)C(F)(F)C(F)(F)C(F)(F)C(F)(F)C(F)(F)F
active: [12] 20 µM
inactive: [16] | [17] | [14] | [2] | [3] | [4] | [5] | [6] | [7] | [8] | [9] | [10] | [11] | [12]

CC[C@H](C)[C@@H](C(=O)O)n1sc2ccccc2c1=O
active: [6] 73.8 µM
not listed: [1] | [5] | [15] | [16] | [17] | [18] | [19]
inactive: all other assays above

ClC1=C(Cl)C(Cl)(Cl)C(Cl)=C1Cl
active: [2] 13.6 µM | [3] 14 µM and 9.06 µM | [15] 15.3 µM and 7.42 µM | [5] 8.6 µM and 5.05 µM | [6] 3.07 µM and 6.04 µM | [7] 13.4 µM and 6.26 µM | [8] 17.4 µM and 11.1 µM | [9] 5.07 µM | [10] 5.21 µM | [11] 5.82 µM | [12] 7.45 µM
inactive: [16] | [19] | [13] | [1] | [14] | [2] | [4]

CC1=C(/C=C/C(C)=C/C=C/C(C)=C/C(=O)O)C(C)(C)CCC1
active: [6] 35.7 µM | [7] 24.2 µM | [8] 20.6 µM | [11] 27.9 µM | [12] 9.37 µM
inactive: [16] | [1] | [14] | [2] | [3] | [15] | [4] | [5] | [6] | [7] | [8] | [9] | [10]

CCCCCCCCCCCCc1ccccc1S(=O)(=O)O
not listed: [1] | [13] | [15] | [18] | [19]
inactive: all other assays above
